SENP8 block-1: SENP8 (human) protease inhibition | recombinant SENP8, Nedd8 substrate fluorescence | inhibition, % at 20 µM | 360,000 compounds, 0.64% hits; in the data active = inhibition mostly above about 40%, no sharp cut-off; inactive = mostly below about 27%
SENP7 inh: blocks the human protease SENP7; Q9BQF6; recombinant SENP7, Z-RLRGG-aminoluciferin luminescence, 40 min; inhibition, % at 5 µM; 330,000 compounds, 1.5% hits; AID 434973;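 active = inhibition above about 50% at the single test dose, limit read from the data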;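 also: plate controls were DMSO with enzyme for no effect and no enzyme buffer wells for full effect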
HSP90 inh: blocks HSP90-mediated luciferase refolding in reticulocyte lysate; Rabbit reticulocyte lysate, luciferase refolding luminescence, 3 h; inhibition, % at 5.6 µM; 290,000 compounds, 0.91% hits;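 active = inhibition above the screen-wide mean plus 3 SD, computed separately per campaign, cut at about 16% in these data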;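 also: 0% = DMSO wells and 100% = 60 µM geldanamycin wells; inhibitors lower the luminescence because luciferase stays unfolded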
SENP6 inh: blocks the human protease SENP6. AID 2599. inhibition, % at 10 µM. Recombinant SENP6 catalytic domain, aminoluciferin luminescence. Q9GZR1. 330,000 compounds, 1.8% hits;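 active = inhibition above about 50% at the single tested dose, limit read from the data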;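 also: plate controls were DMSO wells with enzyme for no effect and DMSO wells lacking enzyme for full effect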
Target sequence (Q9GZR1 628-1112 limits assumed): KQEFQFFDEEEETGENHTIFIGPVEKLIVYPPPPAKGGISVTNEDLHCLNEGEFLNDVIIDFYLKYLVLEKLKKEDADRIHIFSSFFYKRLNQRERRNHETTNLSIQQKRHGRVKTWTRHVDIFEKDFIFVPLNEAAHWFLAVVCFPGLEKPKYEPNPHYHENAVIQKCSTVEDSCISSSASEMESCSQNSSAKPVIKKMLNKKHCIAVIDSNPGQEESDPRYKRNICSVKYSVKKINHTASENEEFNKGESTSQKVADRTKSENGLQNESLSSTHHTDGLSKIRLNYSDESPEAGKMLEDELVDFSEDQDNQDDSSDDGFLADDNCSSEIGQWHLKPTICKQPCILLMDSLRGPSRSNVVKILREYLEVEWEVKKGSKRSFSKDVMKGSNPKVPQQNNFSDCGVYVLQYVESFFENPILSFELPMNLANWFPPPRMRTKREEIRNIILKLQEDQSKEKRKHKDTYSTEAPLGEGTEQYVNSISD
SENP8 block-2: inhibitors of human SENP8 protease. Q96LD8. purified SENP8, Z-RLRGG-aminoluciferin cleavage, luminescence. inhibition, % at 10 µM. 330,000 compounds, 1.2% hits; in the data active = inhibition above about 50%
HSP90 inh confirm: HSP90 inhibition, confirmation assay. shares compounds with HSP90 inh. rabbit reticulocyte lysate, luciferase refolding luminescence, 3 h. inhibition, % at 5.9 µM. 2,300 compounds, 64% hits; in the data active = inhibition above about 18%;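 also: 0% = vehicle wells and 100% = reference inhibitor wells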
luciferase ctr: blocks native firefly luciferase in HSP90 counter-screen. inhibition, % at 5.9 µM. 2,300 compounds, 48% hits. AID 1847. shares compounds with HSP90 inh. purified native firefly luciferase, luminescence;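 active = inhibition above the mean inhibition of all tested sample wells plus 3 SD, cut at about 10% in these data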;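 also: 0% = DMSO with luciferase and 100% = wells lacking luciferase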
SENP8 conf: human SENP8 inhibition, confirmed; shares compounds with SENP7 inh; Recombinant SENP8, Z-RLRGG-aminoluciferin luminescence, 60 min; inhibition, % at 12.5 µM; 6,200 compounds, 40% hits; AID 488912;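 active = mean inhibition across replicates above about 50%, limit read from the data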
SENP6 conf: confirmation of human SENP6 protease inhibitors; shares compounds with SENP7 inh; recombinant SENP6, Z-RLRGG-aminoluciferin luminescence; inhibition, % at 12.5 µM; 6,200 compounds, 58% hits
SENP7 confirm: human SENP7 inhibition, confirmed; shares compounds with SENP7 inh; recombinant SENP7, Z-RLRGG-aminoluciferin luminescence, 40 min; inhibition, % at 12.5 µM; 6,200 compounds, 69% hits; AID 488917
Casp3 SENP sel: inhibits human caspase-3 in SENP selectivity test; shares compounds with SENP7 inh; purified caspase-3, Z-DEVD-aminoluciferin luminescence, 60 min; inhibition, % at 12.5 µM; 6,200 compounds, 60% hits; AID 488918;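 active = mean inhibition above about 50%, limit read from the data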;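 also: plate controls were enzyme with DMSO for no effect and wells without caspase-3 for full effect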
Luc interf: counter-screen for SENP inhibitors: luminescence interference | shares compounds with SENP7 inh | Pre-incubated SENP8/Z-RLRGG-aminoluciferin, luciferase luminescence interference | inhibition, % at 12.5 µM | 6,200 compounds, 39% hits | AID 488919;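 active = mean inhibition above about 50% when retested at one dose, limit read from the data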;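 also: plate controls were DMSO wells with completed reaction for no effect and substrate without enzyme for full effect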
Active calls of the source: *; . = no result given. Shown are actives, neighbours in structure and some others; about 2.8% of the full set was active somewhere.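 The calls were made as follows, unless noted: active = mean inhibition above about 50% in the one-dose retest (limit read from the data); inactive = the rest.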

SMILES	SENP8 block-1	SENP7 inh	HSP90 inh	SENP6 inh	SENP8 block-2	HSP90 inh confirm	luciferase ctr	SENP8 conf	SENP6 conf	SENP7 confirm	Casp3 SENP sel	Luc interf
Cc1noc(NS(=O)(=O)c2ccc(N/C=C\C(=O)c3ccc(Br)cc3)cc2)c1C	-56.9	-11.4	-2.2	-13.2	-12.5	.	.	.	.	.	.	.
COc1ccc(/C=C/c2nc3ccccc3c(=O)o2)cc1	-329.0	77.8*	79.2*	89.8*	84.1*	87.2*	13.7*	71.0*	71.3*	83.1*	62.8*	65.2*
Cn1c2ccccc2c(=O)c2c(=O)n(-c3ccc(F)cc3)c(-c3cccs3)nc21	-124.3	20.3	-1.3	-9.9	2.5	.	.	.	.	.	.	.
CN(C(=O)COC(=O)c1ccc2c(c1)OCO2)C1CCS(=O)(=O)C1 (stereo unspecified)	21.3	5.9	-3.5	4.4	4.1	.	.	.	.	.	.	.
Cc1ccc(-c2nc(-c3ccncc3)no2)cc1C	2.4	78.0*	21.0*	84.9*	79.4*	29.0*	25.1*	53.3*	58.4*	76.4*	65.5*	30.0
O=C(O)c1ccc(N/N=C/c2ccc(-c3ccccc3Cl)o2)cc1	-429.4	87.6*	52.8*	97.6*	96.8*	60.0*	45.7*	99.4*	100.5*	103.1*	66.2*	97.3*
O=C(/C=C/Nc1ccc(F)cc1Br)c1ccccc1	-83.1	100.0*	18.8*	95.8*	94.5*	89.0*	82.5*	31.0	42.7	35.8	74.7*	28.6
CC(C)C(=O)Nc1ccc2nn(-c3ccc(F)cc3)nc2c1	-435.8	85.0*	24.6*	71.3*	53.1*	27.6*	19.8*	15.9	31.2	65.6*	26.1	8.5
CC1=NN(c2ccc([N+](=O)[O-])cc2)C(c2ccccc2)C1 (stereo unspecified)	20.0	6.6	-0.8	-0.8	-2.9	.	.	.	.	.	.	.
O=C(Nc1ccccc1)C1=C[C@H](C2CCCCC2)C[C@H](OCCCCO)O1	0.3	-14.1	.	1.0	-10.4	.	.	.	.	.	.	.
C#CCn1c(=O)cc(C)c2ccccc21	10.9	4.7	2.6	3.9	0.8	.	.	.	.	.	.	.
Cc1ccnc(Nc2nc3ccccc3o2)n1	11.9	72.9*	21.8*	76.7*	66.6*	44.9*	22.0*	-26.5	54.4*	88.3*	90.2*	49.7
Cc1ccnc(NC(=O)/C=C/c2ccccc2Cl)c1	-3.2	98.2*	34.7*	95.7*	92.8*	58.1*	46.9*	82.3*	92.0*	90.9*	93.6*	62.7*
COc1ccc(-c2cc(C(=O)N3CCCC3)no2)cc1	5.4	53.3*	38.8*	73.7*	49.7	57.1*	42.2*	49.0	51.8*	86.3*	80.0*	38.9
COc1cc(SC)ccc1C(=O)Nc1ccc(Cl)cn1	-7.2	96.2*	26.1*	14.1	87.0*	89.7*	84.2*	-1.2	-0.4	2.2	0.0	-3.4
COC(=O)CSc1ncccc1-c1nc2ccccc2[nH]1	-58.8	-6.0	0.0	-3.4	-13.9	.	.	.	.	.	.	.
Cc1ccc2nc(NC(=O)c3cccs3)sc2c1	-360.6	98.2*	18.8*	91.6*	88.7*	40.1*	37.9*	42.2	89.2*	92.1*	74.5*	6.4
O=C(c1cnccn1)N(Cc1ccco1)C1(C(=O)NC2CCCCC2)CCCCC1	29.1	-7.2	2.1	-1.7	-6.5	.	.	.	.	.	.	.
COc1cccc(/C=N/Nc2ncnc(N)c2[N+](=O)[O-])c1OC	20.2	71.9*	26.7*	68.3*	16.7	79.5*	62.3*	38.4	46.1	64.4*	77.0*	20.8
